ATXN2 expr inh – Primary qHTS for Inhibitors of ATXN expression; Potency, µM (doses to about 57 µM), for the others: at the top dose activity change, negative = inhibition, usual class: inhibitors; HEK-293 ATXN2-luciferase reporter, luminescence, 24 h; 360,000 tested, 0.72% active; note: % is set by controls: 0 for no effect and ±100 for the full control effect; nearly all actives have a fitted effect of over 55% in size
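ATXN2-luciferase reporter cells (luciferase flanked by upstream and downstream ATXN2 gene portions) were treated 24 h at 37 °C with compounds at up to 57 uM. SteadyGlo luminescence gave expression; GF-AFC fluorescence gave viability.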
HepG2 viability – qHTS for Inhibitors of TGF-b: Cytotox Counterscreen; 410,000 tested, 0.76% active; Potency, µM (series often up to 46.1 µM), inactives show top-dose activity change, negative = cytotoxicity, usual class: cytotoxic; AID 588856, 2011; HepG2 CAGA-GFP viability, ATP luminescence, 18 h
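HepG2 CAGA-GFP cells (1000/well, DMEM with 1% FBS) received compound, then TGF-beta at 500 pg/mL final, and were incubated 18 hours at 37 degrees C. Viability was read by CellTiter-Glo luminescence. Media-only wells were set as complete cell-killing and DMSO as no toxicity.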
Anesthetic bind – qHTS Assay for Identification of Novel General Anesthetics | Ferritin light chain (Equus caballus), P02791 | apoferritin/1-aminoanthracene competitive binding, fluorescence | Potency, µM (doses to about 77.5 µM), without a hit: top-dose activity change, negative = displacement, actives largely listed as inhibitors | 350,000 tested, 0.074% active; note: % is set by controls: 0 for no effect and ±100 for the full control effect; nearly all actives have a fitted effect of over 20% in size
Target sequence (P02791 2-175 limits assumed): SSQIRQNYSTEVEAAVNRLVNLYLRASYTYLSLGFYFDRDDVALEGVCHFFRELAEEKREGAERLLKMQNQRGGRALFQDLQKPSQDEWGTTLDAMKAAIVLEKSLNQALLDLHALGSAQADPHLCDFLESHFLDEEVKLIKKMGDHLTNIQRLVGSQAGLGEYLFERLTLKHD
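In PBS, apoferritin at 10 uM is loaded with 1-AMA from a 50% saturated solution. After 10 min of compound exposure at ambient temperature, reduced 535 nm fluorescence indicates probe displacement.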
TGFb inhibitor – qHTS for Inhibitors of TGF-b. HepG2 CAGA-GFP TGF-b/SMAD3 reporter, GFP fluorescence, 18 h; TGF-beta stimulated, 500 pg/mL final. Potency, µM (doses to about 46.1 µM), for inactives: at the highest dose activity, negative = inhibition, actives largely listed as inhibitors. 410,000 tested, 1.2% active; note: % is set by controls: 0 for no effect and ±100 for the full control effect; nearly all actives have a fitted effect of over 65% in size
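Read-out: total well GFP (ex488/em500-530) summed from mean per-cell fluorescence. Cells: HEPG2 CAGA-GFP, 1% FBS DMEM, 18 h at 37 degrees C with 500 pg/mL final TGF-beta. Unstimulated wells served as the full-inhibition control; stimulated DMSO wells = 0%.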
ATXN viability – Viability Counterscreen for Primary qHTS for Inhibitors of ATXN expression; S2 cells (HEK-293 line with an ATXN2-luciferase reporter) viability, CellTiter-Fluor protease fluorescence, 24 h; Potency, µM (series often up to 56.7 µM), hits mostly cytotoxic; 400,000 tested, 0.49% active; note: nearly all actives have a fitted effect of over 40% in size
* = called active by the depositor; i = inactive; u = inconclusive; x = no result shown; [ ] = another dose, or the depositor's remark. Compounds with a hit are over-represented: about 2.4% of the library has one in this group of screens. Calls come from the whole dose curve; as a rule, active = well fitted curve in the direction sought with a large enough effect; inconclusive = small, poorly fitted or top-dose-only effect, or another doubt; inactive = no such curve, though single readings can be large; an effect the other way counts as inactive or inconclusive. Potency is the fitted concentration of half-maximal effect.

SMILES	ATXN2 expr inh	HepG2 viability	Anesthetic bind	TGFb inhibitor	ATXN viability
COc1cccc(-c2nc(CS(=O)(=O)CC(=O)N3CCN(c4ccccc4)CC3)c(C)o2)c1	x	-12%	90%	11µM*	x
COc1ccc(CN(C)C2c3ccccc3-c3ccccc32)cc1	-24%	-37%	-1%	u	i
COc1cc(N(C)C)cc(CN(C)CCc2ccc([N+](=O)[O-])cc2)c1O	x	x	-20%	x	x
COc1ccc(Cc2c(-c3ccco3)nc3c(C)cc(Br)cn23)c(C)c1	-26%	-17%	x	u	u
Cc1ccnc(N/N=C/c2ccccc2)n1	-22%	-29%	-10%	10%	i
COc1ccc(-c2noc(CNS(=O)(=O)c3ccc(NC(C)=O)cc3)n2)cc1	-8%	4%	-3%	2%	i
Cc1cc(-c2ccc(S(=O)(=O)Nc3ccc(Cl)cc3C)cc2)on1	x	-31%	u	13µM*	x
Cc1ccc(CN2COc3ccc4c(C)cc(=O)oc4c3C2)cc1	-7%	-6%	i	32%	i
Cc1cccnc1C(c1ccc(F)cc1)N(C)C(=O)C1CCN(CCOc2ccc(Cl)cc2Cl)CC1 (stereo not drawn)	32µM*	-100%	x	u	28µM*
COc1ccc(CN(C)Cc2c(O)ccc3ccccc23)cc1	20%	0%	0%	0%	i
Cc1cc(C)c(Cn2c(C(O)c3ccccc3)nc3ccccc32)c(C)c1 (stereo not drawn)	u	-39%	12%	16µM*	u
COc1ccc(C)cc1NC(=O)CSc1nc(=O)n(Cc2cccnc2)c2c1CCC2	-7%	-14%	-13%	-23%	i
Cc1ccc(-c2nnc(Nc3ccc4c(c3)OCO4)c3ccccc23)cc1S(=O)(=O)NCCO	0%	31%	3%	u	i
N=c1n(CCN2CCCCC2)c2ccccc2n1CC(O)COc1ccc(Cl)cc1Cl (stereo not drawn)	x	10µM*	u	7.1µM*	x
CCCCc1ccc(NC(=S)N2CCC(O)CC2)cc1	-18%[11.3 µM]	4%	-17%	-15%	i
C=CCC[C@@H](Cc1ccc(F)cc1)C(=O)OC[C@H](C)NC(=O)[C@@H](CC=C)CC(=O)N(CCO)Cc1ccccc1	u	-21%	x	13µM*	u
COc1ccc2sc(-c3ccc(N(C)C)cc3)c(C#Cc3cncn3C)c2c1	u	8.9µM*	x	u	x
Cc1ccc2c(c1)c1c(n2CC(O)Cn2c(C)nc3ccccc32)CCCC1 (stereo not drawn)	u	-96%	-24%	u	32µM*
COc1ccc(OCCNC(=O)C2(C)CCN2Cc2ccc3ccccc3c2)cc1 (stereo not drawn)	u	-56%	x	14µM*	u
CCOC(=O)COc1ccccc1C1C(C(=O)OC)=C(C)NC2=C1C(=O)c1ccccc12 (stereo not drawn)	-7%	-62%	u	16µM*	u
Cc1ccc(Sc2ccc(NC(=O)CCl)cc2)c(C)c1	32µM*	-90%	u	u	x
Cc1cccc(C(=O)Nc2ccc(C(=O)/C=C/c3ccncc3)cc2)c1	1%	-52%	-12%	11µM*	i
CC(=O)OC[C@@H]1O[C@@H](O/N=C2/C[C@@H](O)[C@@H](O)[C@@H]3[C@@H]4C(=O)N(Cc5ccccc5)C(=O)[C@H]4CC[C@H]23)[C@H](OC(C)=O)[C@H](OC(C)=O)[C@@H]1OC(C)=O	x	x	8%[15.3 µM]	x	x
Cc1[nH]n(C(N)=S)c(=O)c1N=Nc1cccc([N+](=O)[O-])c1C	x	20µM*	-7%	u	i
C/C(=N\NC(=O)OC(C)(C)C)c1cccc([N+](=O)[O-])c1	30%	1%	-4%	-1%	i
COc1ccccc1CNc1nc(NCc2ccccc2)nc2ccsc12	u	-37%	x	18µM*	u
CCc1cc(-c2n[nH]c(C)c2-c2ccc3c(c2)OCCO3)c(O)cc1O	6.1µM*	x	-17%	x	x
